# Measurements: PubChem BioAssay AID457 (Sanford-Burnham Center for Chemical Genomics, 2006)
# Hit rate of the full screen: of about 10,000 compounds, about 20 (0.2%) were called active. The list is a sample of the results. A number with no mark means an inactive call. How the calls were made is not given here.
# Experiment: enhancers of VCAM-1 display on endothelial cells, imaging, high-content imaging, pooled HUVEC, TNFa stimulus (AID 457);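 on augmentation: cells exposed to compound for 24 hours before fixing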
# Settings: TNFa-induced VCAM-1 immunofluorescence imaging;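 compounds tested at 5 µM in the well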
row,SMILES,augmentation
1,CC(C)Oc1cc2oc(=O)c3c(c2cc1Cl)CCC3,inactive
2,O=C(CSc1nc2ccccc2s1)N1CCN(C(=O)c2ccco2)CC1,inactive
3,CCOc1ccccc1N1CCN(S(=O)(=O)c2cccc3nsnc23)CC1,inactive
4,Cn1c(=O)c2c(nc(NCc3ccccc3)n2CCCc2ccccc2)n(C)c1=O,inactive
5,CCOC(=O)c1[nH]c(CSc2nnc(-c3ccc(OC)cc3)o2)c(C(=O)OCC)c1C,inactive
6,O=C(Nc1cnn(C23CC4CC(CC(C4)C2)C3)c1)c1cnn2c(C(F)(F)F)cc(-c3ccco3)nc12,inactive
7,Cc1noc(C)c1CSc1ccccc1C(=O)N1CCN(c2ccccc2)CC1,inactive
8,CCn1cc(C2=NCC(C)O2)c2ccccc21 (centres undefined),inactive
9,CCC(=O)N1CCc2cc(Br)cc(S(=O)(=O)C3(C(=O)OC)CC3)c21,inactive
10,COc1ccc(Cl)cc1NC(=O)CCN1CCN(c2ccccc2C)CC1,inactive
11,COC(=O)c1ccc2ncccc2c1,inactive
12,Cc1cccc(C2CC(c3ccccc3)Nc3nc(N)nn32)c1 (centres undefined),inactive
13,O=C(NCCCN1CCCC1=O)c1cncc(Br)c1,inactive
14,Cc1ccccc1-c1noc(N)c1C#N,inactive
15,COc1ccccc1-c1nnc(SCC(=O)NC2CCCCC2)o1,inactive
16,O=C(CSc1nnnn1-c1ccccc1Cl)Nc1ccc2c(c1)OCCO2,inactive
17,O=C(CCNC(=O)c1ccc(Br)o1)NC1CCCC1,inactive
18,N#Cc1cnn(Cc2ccc(Cl)cc2)c1N,inactive
19,COc1ccc(N2CCN(C(=O)CSc3ccccc3)CC2)cc1,inactive
20,Cc1csc(NC(=O)c2cccc(S(=O)(=O)N3CCCCC3)c2)n1,inactive
21,COCc1[nH]nc2c1C(c1cc(OC)c(O)c(OC)c1)C(C#N)=C(N)O2 (centres undefined),inactive
22,Cc1cc(NC(=O)CCC(=O)N(c2cccnc2)C(C(=O)NC2CCCC2)c2ccccc2F)no1 (centres undefined),inactive

row,SMILES,augmentation
1,CN(C)c1ccc(CNn2cnnc2)cc1,inactive
2,O=C(NC1CC2CCC1C2)c1ccc(CN2CCOCC2)cc1 (centres undefined),inactive
3,CCOc1ccc2nc(NC(=O)CSc3nc4ccccc4c(=O)n3Cc3ccco3)sc2c1,inactive
4,c1ccc(-n2ncc3c(N4CCCCC4)ncnc32)cc1,inactive
5,CCOc1ccccc1C(=O)NCC(=O)OCC(=O)N1C(C)CCCC1C (centres undefined),inactive
6,Cc1nc2oc3c(NCc4ccccn4)ncnc3c2c2c1COC(C)(C)C2,inactive
7,O=C(c1ccc(NS(=O)(=O)c2cccs2)cc1)N1CCCCC1,inactive
8,COCCNC(=O)c1ccc2c(c1)nc(C)n2-c1cccc(F)c1,inactive
9,O=C(c1ccc(Cl)cc1)N(Cc1cccs1)C1CCS(=O)(=O)C1 (centres undefined),inactive
10,CN(C(=O)c1c(Cl)nc2sccn12)C1CCCCC1,inactive
11,O=C(COC(=O)C1=COCCO1)Nc1ccccc1Oc1ccccc1,inactive
12,O=C(CN1C(=O)CSC1=O)Nc1ccc(N2CCOCC2)cc1,inactive
13,CCN(CC)CCN1C(=O)C(=O)/C(=C(/O)c2c(C)[nH]c(C(=O)OC)c2C)C1c1ccco1 (centres undefined),inactive
14,CCNC(=O)N(C)c1nncnc1C(=O)NC,inactive
15,Cc1noc(C)c1S(=O)(=O)N1CCC(C(=O)N2CCN(Cc3ccc4c(c3)OCO4)CC2)CC1,inactive
16,O=C(CSc1nnc(-c2ccncc2)n1-c1ccc(F)cc1)NC(=O)NCc1ccco1,inactive
17,COc1ccc(S(=O)(=O)NC(CC(=O)NCc2ccco2)c2ccco2)cc1 (centres undefined),inactive
18,COc1ccc2nc(NC(=O)C3CCCN(S(=O)(=O)c4cccc5nsnc45)C3)sc2c1 (centres undefined),inactive
19,COC(=O)C(CCCCNC(=O)OCc1ccccc1)NC(=O)CN (centres undefined),inactive
20,CCCCC(CC)Cn1c2nc3ccccc3nc2c2c(=N)oc(C)nc21 (centres undefined),inactive
21,O=C(CCCN1C(=O)c2ccccc2C1=O)NCc1cccnc1,inactive
22,CCN(CC)S(=O)(=O)c1cccc(-c2nnc(SCC(N)=O)n2CCc2ccccc2)c1,inactive

row,SMILES,augmentation
1,CCc1c(C(=O)Nc2cc(C)ccc2OC)[nH]c(C)c1C(C)=O,inactive
2,COC(=O)c1ccc(-c2nn(C)c(=O)c3ccccc23)cc1,inactive
3,Cc1cc2ncn(S(=O)(=O)c3ccc(S(=O)(=O)N4CCOCC4)cc3)c2cc1C,inactive
4,Cc1ccccc1NC(=O)CN1CCC(NC(=O)Nc2ccccc2)CC1,inactive
5,O=C(Nc1ccc(O)cc1)C1CCCN1S(=O)(=O)c1ccc(F)cc1 (centres undefined),inactive
6,O=c1c2ccccc2cnn1-c1nc2ccccc2s1,inactive
7,CCc1nnc(NC(=O)CSc2nc3ccccc3s2)s1,inactive
8,Cc1cccc(C(=O)N(C)c2nnc(-c3ccncc3)s2)c1,inactive
9,CCOC(=O)CC1(CC(=O)OCC)NC(=O)c2c(C)sc(C(=O)OCC)c2N1,inactive
10,CCSc1nc(-c2ccc(OC)cc2)ccc1C#N,inactive
11,COC(=O)c1ccccc1NC(=O)c1cc(-c2ccc(OC)c(OC)c2)on1,inactive
12,Cc1cccc(N(CC(=O)Nc2ccc(CC#N)cc2)S(C)(=O)=O)c1,inactive
13,COc1ccc(CN(C(=O)c2oc3ccccc3c2C)C2CCS(=O)(=O)C2)cc1 (centres undefined),inactive
14,Cn1c(=O)c2ncn(CC(=O)NCCOc3ccc(C(C)(C)C)cc3)c2n(C)c1=O,inactive
15,CSc1nc2ccc(S(=O)(=O)N3CCOCC3)cc2s1,inactive
16,Cn1c(Cc2cccs2)nnc1SCC(=O)N1CCc2ccccc21,inactive
17,O=S(=O)(c1cccc(S(=O)(=O)N2CCC(N3CCCCC3)CC2)c1)N1CCOCC1,inactive
18,Cc1ccccc1CS(=O)(=O)Cc1ccc(C(=O)NCCCN2CCOCC2)o1,inactive
19,COc1cccc(-c2noc(CCC(=O)NC3CCCCC3)n2)c1,inactive
20,CCOC(=O)CSC1=Nc2ccccc2C2=NC(CC(=O)NCc3ccc(OC)cc3)C(=O)N12 (centres undefined),inactive
21,Cc1cc(NC(=O)C23CCC(C)(c4nc5cc(Cl)c(Cl)cc5nc42)C3(C)C)no1 (centres undefined),inactive
22,Cc1ccc(/C(O)=C2\C(=O)C(=O)N(CCCN(C)C)C2c2ccccn2)cc1 (centres undefined),inactive

row,SMILES,augmentation
1,O=C(OCc1ccc2c(c1)OCO2)c1ccc(S(=O)(=O)N2CCCCC2)cc1,inactive
2,CCN(CC)S(=O)(=O)c1ccc(S(=O)(=O)N(Cc2ccccn2)Cc2ccco2)cc1,inactive
3,O=C(COc1ccc(S(=O)(=O)NC2CCCCC2)cc1)NCc1ccccn1,inactive
4,CCCCOc1ccc(N(CC(=O)NC2CCCC2)C(=O)CCC(=O)Nc2ccccn2)cc1,inactive
5,CS(=O)(=O)Nc1ccc(C(=O)NCc2ccco2)cc1,inactive
6,CCN(Cc1nc2cc(OC)c(OC)cc2c(=O)[nH]1)C(=O)c1ccc(S(=O)(=O)N(C)C)cc1,inactive
7,O=C(CP(=O)(c1ccccc1)c1ccccc1)N1CCCCC1,inactive
8,Cc1cnc(C(=O)Nc2ccc(N3CCN(C(=O)OC(C)(C)C)CC3)cc2)cn1,14.8%
9,COc1cccc(N2CCN(CC(=O)Nc3nnc(-c4ccccc4)s3)CC2)c1,inactive
10,Oc1ccc(N2CCN(C(c3ccncc3)c3nnnn3C3CCCC3)CC2)cc1 (centres undefined),inactive
11,C1CCC2=NCCCN2CC1,inactive
12,CCOc1ccc(N(CC(=O)Nc2ccc(F)c(F)c2)S(=O)(=O)c2c(C)noc2C)cc1,inactive
13,COc1cc(Cl)c(C)cc1NC(=O)COC(=O)c1cnc(C)cn1,inactive
14,O=C(CC1CCCCC1)NCc1ccccn1,inactive
15,COc1ccccc1CNS(=O)(=O)c1ccc(NC(C)=O)cc1,inactive
16,COc1ccc(S(=O)(=O)NC2CCCCC2)c(C)c1C,inactive
17,Cc1nc2ccc(S(=O)(=O)NCC(=O)N3CCc4ccccc4C3)cc2s1,inactive
18,CCOc1ccccc1Nc1nc2ccccc2[nH]1,inactive
19,Cc1ccc2nc(-c3ccc4c(c3)OCCO4)cc(C(=O)O)c2c1,inactive
20,COc1ccc(C(=O)NCCc2nnc(SCc3nc4ccccc4c(=O)[nH]3)n2C)cc1,inactive
21,Cc1cc(NC(=O)c2cc3ccccc3o2)cc(C)c1OCC(=O)N1CCOCC1,inactive
22,Cc1c(C(=O)OCC(C)C)[nH]c2c1C(=O)CC(c1ccco1)C2 (centres undefined),inactive

row,SMILES,augmentation
1,CC(NC(=O)c1ccc(F)cc1)C(c1cccs1)N1CCN(C)CC1 (centres undefined),inactive
2,C=CCN1C(=O)C2(C(C#N)=C(N)Oc3n[nH]c(CCC)c32)c2ccccc21 (centres undefined),inactive
3,CCOC(=O)c1c(NC(=O)OC)sc(C(=O)N(C)C)c1C,inactive
4,COc1ccc(N(C)C(=O)CCS(=O)(=O)c2cccc3nonc23)cc1,inactive
5,COc1ccc(CCNC(=O)CCN2C(=O)C3CC=CCC3C2=O)cc1OC (centres undefined),inactive
6,O=C(Nc1ccccc1)c1cnc2n(c1=O)CCS2,inactive
7,C=CCn1cnc2c(NCc3ccccc3)ncnc21,inactive
8,Cc1cc(C)n(S(=O)(=O)c2cc(C(=O)O)c(Cl)cc2Cl)n1,inactive
9,CCOC(=O)C1=C(CN2CCOCC2)NC(=O)NC1c1cc(C)ccc1C (centres undefined),inactive
10,O=C(O)CC(NC(=O)c1ccccc1NC(=O)c1ccccc1)C(=O)O (centres undefined),inactive
11,COc1ccc2cc(CN(CCO)C(=O)c3ccc(Br)cc3)c(=O)[nH]c2c1,inactive
12,COc1cc(OC)cc(-c2nnc(SCC(=O)Nc3cc(C)on3)o2)c1,inactive
13,Cc1ccc(C(=O)OCC(=O)Nc2ccc3c(c2)OCO3)o1,inactive
14,Cc1cc2ccccc2c(=O)n1CC(=O)N(C)c1ccc(F)cc1,inactive
15,CC(Oc1ccccc1)C(=O)Nc1ccc(S(=O)(=O)NCC2CCCO2)cc1 (centres undefined),inactive
16,Cn1c(NC(=O)c2cccc(Cn3cc(Cl)cn3)c2)nc2ccccc21,inactive
17,Cc1cc2c(s1)c1cnn(CC(=O)NCCc3ccccc3)c(=O)c1n2C,inactive
18,COc1ccc2c(c1)CCc1c(C(=O)N3CC4(C)CC3CC(C)(C)C4)noc1-2 (centres undefined),inactive
19,O=C(Cn1ccc2ccccc2c1=O)NCCC(=O)N1CCN(C(=O)c2ccco2)CC1,inactive
20,CCN(CC)C1CCCCC1NS(=O)(=O)c1ccc(Cl)cc1 (centres undefined),inactive
21,Cn1c(=O)cc(OCC(=O)N2CCN(c3cccc(C(F)(F)F)c3)CC2)c2ccccc21,inactive
